Where “and” joins values, the source holds several entries; their conditions need not be identical. Identical values can stand only once. Results filed as inconclusive are left out. Some compounds were tested as several samples or in several runs, with calls that do not always agree. Calls of active or inactive are those of the source. Unless noted, calls come from the whole dose curve; as a rule, active = well fitted curve in the direction sought with a large enough effect in the repeat runs; inconclusive = weak or mixed curves; inactive = no such curve, though single readings can be large; an effect the other way counts as inactive or inconclusive.
What was measured:
[1] = qHTS assay to identify small molecule agonists of the hypoxia (HIF-1) signaling pathway - cell viability counter screen (AID 1224844; calls by dose curve; note: nearly all actives have a fitted effect of over 50% in size; note: potency is the fitted concentration of half-maximal effect)
Procedure, shortened: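 Same wells as the HIF-1 reporter screen; ME-180 cells carrying HRE-bla, 17 hr treatment at 37C; CellTiter-Glo luminescence read after 30 min at room temperature.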

[2] = qHTS assay to identify small molecule agonists of H2AX (AID 1224845; active = well fitted activation curve with a large enough effect in the signal ratio in the repeat runs, not every such curve was filed as active; the % refers to the signal ratio; note: potency is the fitted concentration of half-maximal effect)
Procedure, shortened: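 Phospho-H2AX Ser139 measured by HTRF (ex 320 nm; em 665 and 620 nm) after 24 hr antibody incubation. Compounds, 15 concentrations, 0.76% DMSO, were applied to CHO-K1 cells for 3hr at 37C before lysis.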

[3] = qHTS assay to identify small molecule agonists of the hypoxia (HIF-1) signaling pathway (AID 1224846; active = well fitted activation curve with a large enough effect in the signal ratio in the repeat runs, not every such curve was filed as active; the % refers to the signal ratio; note: potency is the fitted concentration of half-maximal effect)
Procedure, shortened: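 In ME-180 cells bearing an HRE-bla construct, 17 h treatment with DMSO-dissolved compounds at 37C was followed by CCF4-AM loading to quantify reporter induction.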

[4] = qHTS RealTime-Glo MT Cell Viability Assay in HepG2 cells - 24 hour (AID 1224867); note: nearly all actives have a fitted effect of over 50% in size; note: potency is the fitted concentration of half-maximal effect
Procedure, shortened: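 Compound treatment began 5 h after plating HepG2 cells (600/well) with NanoLuc luciferase and prosubstrate. Plates stayed at 37 C for 40 h; luminescence was captured at six time points, 0 h through 40 h.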

[5] = A CellTox Green Cytotoxicity Assay to monitor cytotoxicity in HEK293 cells - 0 hour (AID 1224869); note: nearly all actives have a fitted effect of over 50% in size; note: potency is the fitted concentration of half-maximal effect
Procedure, shortened: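 Homogeneous no-lysis format: HEK293 cell suspension mixed with CellTox Green reagent, seeded, incubated 5 h at 37 C/5% CO2, then dosed by pintool with compound in DMSO.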

[6] = qHTS RealTime-Glo MT Cell Viability Assay in HepG2 cells - 40 hour (AID 1224870); note: nearly all actives have a fitted effect of over 50% in size; note: potency is the fitted concentration of half-maximal effect
Procedure, shortened: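 Real-time viability: cells seeded at 600 per well together with NanoLuc and cell-permeant prosubstrate, compounds added after 5 h incubation. Luminescence tracked at 0, 8, 16, 24, 32 and 40 h of exposure.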

[7] = qHTS assay to identify small molecule antagonists of the estrogen related receptor (ERR) signaling pathway from Tox21 library (AID 1224848); note: nearly all actives have a fitted effect of over 50% in size; note: potency is the fitted concentration of half-maximal effect
Procedure, shortened: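 Luciferase luminescence (ONE-Glo, 30 min room temperature) was the read-out. Cells of the NTP-supplied ERR line, 2,000 per well, were given 6 h at 37 C before compound addition in DMSO and 18 h exposure at 37 C.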

[8] = qHTS assay to identify small molecule agonists of the estrogen related receptor (ERR) signaling pathway from Tox21 library (AID 1224849; calls by dose curve; note: nearly all actives have a fitted effect of over 15% in size); details: ERR reporter cell line, ONE-Glo luciferase, 18 h
Procedure, shortened: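 Reporter cells (ERR, NTP source) treated with Tox21 10K compounds 18 h, 37 C. Readout: ONE-Glo luminescence, 30 min RT.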

[9] = qHTS RealTime-Glo MT Cell Viability Assay in HEK293 cells - 32 hour (AID 1224868); note: nearly all actives have a fitted effect of over 50% in size; note: potency is the fitted concentration of half-maximal effect
Procedure, shortened: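 Quantitative high-throughput screen of the Tox21 10K library in HEK293: cells and RealTime-Glo reagents plated together, compound added at 5 h, luminescence monitored through 40 h at 37 C.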

[10] = qHTS assay to identify small molecule agonists of H2AX - cell viability counter screen (AID 1224847; calls by dose curve; note: nearly all actives have a fitted effect of over 30% in size; note: potency is the fitted concentration of half-maximal effect)
Procedure, shortened: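 Counter-screen for viability: CellTiter-Glo ATP luminescence read after 3 h compound treatment (15-point titration, 0.76% DMSO final) of CHO-K1 cells at 37C, with 30 min room-temperature reagent incubation.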
% is set by controls: 0 for no effect and ±100 for the full control effect.

O=c1n(CC2CO2)c(=O)n(CC2CO2)c(=O)n1CC1CO1 (configuration not stated)
inactive: Potency [1] | Potency [3] | Potency [4] | Potency [5] | Potency [6]
active: Potency [2] 112 µM

OCCN1CCNCC1
active: Potency [9] 7.9 µM
inactive: Potency [1] | Potency [2] | Potency [3] | Potency [7] | activity change, positive = activation ([8]; at 92.4 µM (top of the series)) 9.65% and -11.4% | Potency [4] | Potency [5] | Potency [6]

Cc1cc(C(C)(C)C)c(O)c(C(C)(C)C)c1
inactive: Potency [1] | Potency [2] | Potency [3] | Potency [4] | Potency [9] | Potency [5] | Potency [6]

CC(=O)Nc1ccc(C(=O)CCl)cc1
inactive: Potency [2] | Potency [3] | Potency [10] | Potency [4]
inactive and 11 µM (active): Potency [1]
inactive and 24.5 µM (active): Potency [9] | Potency [6]

COC(=O)c1cccc(C(=O)OC)c1
inactive: Potency [1] | Potency [2] | Potency [3] | Potency [10] | Potency [4] | Potency [9] | Potency [6]
inactive and 43.6 µM (active): Potency [5]

C/C=C/c1ccc(OCC)c(O)c1
inactive: Potency [1] | Potency [2] | Potency [3] | Potency [10] | Potency [4] | Potency [9] | Potency [5] | Potency [6]

COC(=O)/C=C/c1ccccc1
inactive and 21.9 µM (active): Potency [5]
inactive: Potency [1] | Potency [2] | Potency [3] | Potency [4] | Potency [9] | Potency [6]

CCCN[C@H]1CCc2nc(N)sc2C1
inactive: Potency [1] | Potency [2] | Potency [3] | Potency [4] | Potency [9] | Potency [5] | Potency [6]

Cc1ccnc2c1NC(=O)c1cccnc1N2C1CC1
inactive: Potency [1] | Potency [2] | Potency [3] | Potency [4] | Potency [9] | Potency [5] | Potency [6]

O=C(O)c1cn(-c2ccc(F)cc2)c2cc(N3CCNCC3)c(F)cc2c1=O
inactive: Potency [1] | Potency [2] | Potency [3] | Potency [10] | Potency [4] | Potency [9] | Potency [5] | Potency [6]

CCN(CC)c1ccc2c(C)cc(=O)oc2c1
inactive: Potency [1] | Potency [2] | Potency [4] | Potency [5] | Potency [6]
active: Potency [3] 44 µM and 43.6 µM | Potency [9] 34.9 µM

CC(C)(C)NC(=O)[C@@H]1CN(Cc2cccnc2)CCN1C[C@@H](O)C[C@@H](Cc1ccccc1)C(=O)N[C@H]1c2ccccc2C[C@H]1O
inactive: Potency [1] | Potency [2] | Potency [3] | Potency [4] | Potency [9] | Potency [5] | Potency [6]

O=C(O)c1cc(Cl)cc(Cl)c1
inactive: Potency [1] | Potency [2] | Potency [3] | Potency [7] | activity change, positive = activation ([8]; at 92.4 µM (top of the series)) -3.61% | Potency [4] | Potency [9] | Potency [6]

O=C(Cl)c1cccc(C(=O)Cl)c1
inactive: Potency [1] | Potency [2] | Potency [3] | Potency [10] | Potency [4] | Potency [9] | Potency [5] | Potency [6]

CC(=O)O[C@]1(C(C)=O)CC[C@H]2[C@@H]3C[C@H](C)C4=CC(=O)CC[C@]4(C)[C@H]3CC[C@@]21C
active: Potency [9] 19.5 µM and 10.7 µM
inactive: Potency [1] | Potency [2] | Potency [3] | Potency [10] | Potency [4] | Potency [5] | Potency [6]

CC(C)(C)c1ccccc1
inactive: Potency [1] | Potency [2] | Potency [3] | Potency [7] | activity change, positive = activation ([8]; at 92.4 µM (top of the series)) 0.862% | Potency [4] | Potency [9] | Potency [5] | Potency [6]

O=C(OCc1ccccc1)c1ccc(O)cc1
inactive: Potency [1] | Potency [2] | Potency [3] | Potency [4] | Potency [9] | Potency [5] | Potency [6]

CCOc1ccccc1C(N)=O
inactive: Potency [1] | Potency [2] | Potency [3] | Potency [4] | Potency [9] | Potency [5] | Potency [6]

O
inactive: Potency [1] | Potency [2] | Potency [3] | Potency [10] | Potency [4] | Potency [9] | Potency [5] | Potency [6]

C=C(C)C(=O)O
inactive: Potency [1] | Potency [2] | Potency [3] | Potency [10] | Potency [4] | Potency [9] | Potency [5] | Potency [6]

CCCCCCC(O)CCCCCCCCCCC(=O)O (configuration not stated)
inactive: Potency [1] | Potency [2] | Potency [3] | Potency [10] | activity change, positive = activation ([8]; at 92.4 µM (top of the series)) -9.99% and -15.5% | Potency [4] | Potency [9] | Potency [5] | Potency [6]

COc1ccc(COC(C)=O)cc1
inactive: Potency [1] | Potency [2] | Potency [3] | Potency [7] | activity change, positive = activation ([8]; at 92.4 µM (top of the series)) 0.212% and 1.93% | Potency [4] | Potency [9] | Potency [5] | Potency [6]

NCCO
inactive: Potency [1] | Potency [2] | Potency [3] | Potency [4] | Potency [9] | Potency [6]

CC(C)(C)NCC(O)c1cc(O)cc(O)c1 (configuration not stated)
inactive: Potency [1] | Potency [2] | Potency [3] | Potency [10] | Potency [4] | Potency [9] | Potency [5] | Potency [6]

O=C(O)CP(=O)(O)O
inactive: Potency [1] | Potency [2] | Potency [3] | Potency [10] | Potency [4] | Potency [9] | Potency [5] | Potency [6]

c1ccc2cc3c(ccc4ccccc43)cc2c1
inactive: Potency [1] | Potency [2] | Potency [3] | Potency [4] | Potency [9] | Potency [5] | Potency [6]

CC(C)CCOC(=O)c1ccc(N(C)C)cc1
active: activity change, positive = activation ([8]; at 42.5 µM (top of the series)) 81.2%
inactive: Potency [1] | Potency [2] | Potency [3] | Potency [7] | Potency [4] | Potency [9] | Potency [6]

CCc1ccc(C(c2ccc(CC)cc2)C(Cl)Cl)cc1
active: Potency [10] 115 µM
inactive: Potency [1] | Potency [2] | Potency [3] | Potency [4] | Potency [5] | Potency [6]

CC(=O)C1=C(C)[C@@H]2C[C@@]3(C1)[C@H](C)CC[C@H]3C2(C)C
inactive: Potency [1] | Potency [2] | Potency [3] | Potency [10] | Potency [4] | Potency [9] | Potency [5] | Potency [6]

CC(=O)OCC1=C(C(=O)O)N2C(=O)[C@@H](NC(=O)Cc3cccs3)[C@H]2SC1
inactive: Potency [1] | Potency [2] | Potency [3] | Potency [10] | Potency [4] | Potency [9] | Potency [5] | Potency [6]

O=C(Oc1ccccc1)c1ccccc1O
inactive: Potency [1] | Potency [2] | Potency [3] | Potency [10] | Potency [4] | Potency [9] | Potency [5] | Potency [6]

O=C(O)c1cccc(C(=O)O)c1
inactive: Potency [1] | Potency [2] | Potency [3] | Potency [10] | Potency [4] | Potency [9] | Potency [5] | Potency [6]

CCCCOCCOC(=O)c1ccccc1C(=O)OCCOCCCC
active: Potency [7] 26.7 µM and 30.6 µM
inactive: Potency [1] | Potency [2] | Potency [3] | activity change, positive = activation ([8]; at 92.4 µM (top of the series)) -34.9% and -38.2% | Potency [4] | Potency [9] | Potency [6]

NNCCc1ccccc1
inactive: Potency [1] | Potency [2] | Potency [10] | Potency [4] | Potency [9] | Potency [6]

NC(N)=NC(=O)Cc1c(Cl)cccc1Cl
inactive: Potency [1] | Potency [2] | Potency [10] | Potency [7] | activity change, positive = activation ([8]; at 42.5 µM (top of the series)) -1.99% | Potency [4] | Potency [9] | Potency [5] | Potency [6]

O=C1CC2(CCCC2)CC(=O)N1CCCCN1CCN(c2ncccn2)CC1
4.36 µM (active) and inactive: Potency [1]
inactive: Potency [2] | Potency [10] | activity change, positive = activation ([8]; at 42.5 µM (top of the series)) -12.4% | activity change, positive = activation ([8]; at 92.4 µM (top of the series)) -47% | Potency [4] | Potency [5] | Potency [6]
30.6 µM (active) and inactive: Potency [7]
43.6 µM (active) and inactive: Potency [9]

CC1COc2c(N3CCN(C)CC3)c(F)cc3c(=O)c(C(=O)O)cn1c23 (configuration not stated)
inactive: Potency [1] | Potency [2] | Potency [10]

Cc1cccc2n[nH]nc12
inactive: Potency [1] | Potency [2] | Potency [7] | activity change, positive = activation ([8]; at 92.4 µM (top of the series)) 7.89% and -7.83% | Potency [4] | Potency [9] | Potency [6]

Cc1cc(OCCOCC[N+](C)(C)Cc2ccccc2)ccc1C(C)(C)CC(C)(C)C
active: Potency [1] 24.4 µM and 23.9 µM | Potency [10] 100 µM and 55.2 µM | Potency [7] 13.6 µM and 6.68 µM | Potency [4] 15.4 µM and 10.7 µM | Potency [9] 10.9 µM and 7.56 µM | Potency [6] 12.2 µM and 8.49 µM
inactive: Potency [2] | activity change, positive = activation ([8]; at 42.5 µM (top of the series)) -54.7% | activity change, positive = activation ([8]; at 92.4 µM (top of the series)) -79.5%
